# Assay results reported in PubChem BioAssay (Tox21).
# Several values for one entry are separate records, joined by “and”; a condition that tells them apart may be missing. Equal entries are not always repeated. Inconclusive results are not listed. Entries that show only a call come without a potency. A structure can be active in one record and inactive in another. Activity calls are given as the source filed them. Unless noted, the call rests on the fitted dose curve; in most records, active means well fitted curve in the direction sought with a large enough effect in the repeat runs; inconclusive means weak or mixed curves; inactive means no such curve, though single readings can be large; an effect the other way counts as inactive or inconclusive.
# Assays:
# [1] = qHTS assay to identify aromatase inhibitors - cell viability counter screen (AID 743084);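 further: cells stimulated with testosterone during compound exposure; nearly all actives have a fitted effect of over 55% in size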; further: potency means the concentration at half of the fitted maximal effect
# [2] = target: Aryl hydrocarbon receptor (Homo sapiens) (UniProt P35869); experiment: qHTS assay to identify small molecule that activate the aryl hydrocarbon receptor (AhR) signaling pathway (AID 743085);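 further: HG2L7.5c1 human HepG2 liver cells with stably integrated DRE-driven firefly reporter; series mostly up to about 70 µM; nearly all actives have a fitted effect of over 15% in size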
# Sequence of Aryl hydrocarbon receptor (Homo sapiens) (P35869 whole entry, looked up): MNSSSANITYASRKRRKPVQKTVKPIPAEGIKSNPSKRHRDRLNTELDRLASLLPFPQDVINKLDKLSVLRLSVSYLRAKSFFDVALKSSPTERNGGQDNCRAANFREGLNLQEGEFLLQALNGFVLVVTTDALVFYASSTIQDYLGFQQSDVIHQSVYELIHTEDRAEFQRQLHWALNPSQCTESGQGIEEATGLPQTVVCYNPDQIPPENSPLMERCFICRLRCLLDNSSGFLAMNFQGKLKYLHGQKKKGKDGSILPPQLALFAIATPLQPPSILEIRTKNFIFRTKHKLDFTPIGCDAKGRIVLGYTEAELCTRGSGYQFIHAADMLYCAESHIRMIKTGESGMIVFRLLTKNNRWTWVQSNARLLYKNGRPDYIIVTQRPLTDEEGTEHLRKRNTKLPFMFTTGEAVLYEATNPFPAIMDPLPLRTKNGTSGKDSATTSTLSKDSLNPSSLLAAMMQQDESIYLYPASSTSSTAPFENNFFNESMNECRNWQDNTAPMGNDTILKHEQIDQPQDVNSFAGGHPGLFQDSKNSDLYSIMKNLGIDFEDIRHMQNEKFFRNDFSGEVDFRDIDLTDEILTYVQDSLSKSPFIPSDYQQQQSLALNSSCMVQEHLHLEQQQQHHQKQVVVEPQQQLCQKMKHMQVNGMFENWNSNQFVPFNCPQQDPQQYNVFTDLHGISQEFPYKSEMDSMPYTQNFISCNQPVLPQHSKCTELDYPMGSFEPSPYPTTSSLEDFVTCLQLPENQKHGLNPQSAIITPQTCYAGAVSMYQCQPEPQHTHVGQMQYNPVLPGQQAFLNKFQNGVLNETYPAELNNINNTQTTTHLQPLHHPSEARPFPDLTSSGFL
# How it was run: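 24 h compound exposure, 37C, HepG2-derived HG2L7.5c1 cells with DRE-responsive luciferase. Readouts: fluorescence viability, then luminescence at room temperature after 30 min.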
# [3] = qHTS assay to identify small molecule that activate the aryl hydrocarbon receptor (AhR) signaling pathway - cell viability counter screen (AID 743086);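 further: HepG2 liver cells carrying the AhR DRE luciferase reporter; series mostly up to about 70 µM; nearly all actives have a fitted effect of over 45% in size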
# How it was run: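 HepG2-AhR-luc (HG2L7.5c1) cells, 4000/well, treated 24 h at 37 C with compound; viability measured as CellTiter-Fluor fluorescence after 30 min in the same wells as the luciferase read.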
# [4] = target: Peroxisome proliferator-activated receptor gamma (Homo sapiens) (UniProt P37231); experiment: qHTS assay to identify small molecule agonists of the peroxisome proliferator-activated receptor gamma (PPARg) signaling pathway (AID 743094; active means well fitted activation curve with a large enough effect in the signal ratio in the repeat runs, not every such curve was filed as active; the % refers to the signal ratio)
# Sequence of Peroxisome proliferator-activated receptor gamma (Homo sapiens) (P37231 whole entry, looked up): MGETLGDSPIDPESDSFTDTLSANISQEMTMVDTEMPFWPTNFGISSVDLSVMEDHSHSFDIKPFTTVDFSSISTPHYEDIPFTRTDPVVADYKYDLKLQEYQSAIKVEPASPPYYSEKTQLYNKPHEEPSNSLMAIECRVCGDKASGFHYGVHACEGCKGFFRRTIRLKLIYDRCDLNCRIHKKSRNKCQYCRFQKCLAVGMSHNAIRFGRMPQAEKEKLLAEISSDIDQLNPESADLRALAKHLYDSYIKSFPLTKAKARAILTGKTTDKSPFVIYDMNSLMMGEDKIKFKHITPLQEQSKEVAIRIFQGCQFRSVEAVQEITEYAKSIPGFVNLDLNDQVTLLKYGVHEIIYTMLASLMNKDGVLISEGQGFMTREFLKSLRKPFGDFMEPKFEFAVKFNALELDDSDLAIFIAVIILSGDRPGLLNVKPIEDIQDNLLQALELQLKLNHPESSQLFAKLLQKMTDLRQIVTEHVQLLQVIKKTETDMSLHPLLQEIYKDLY
# How it was run: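 Agonist activity was taken from a beta-lactamase reporter (FRET substrate, 1 h at room temperature) in HEK293H cells carrying a PPARg UAS-bla construct. Compounds in DMSO were incubated 17 h at 37C after a 5 h cell pre-incubation.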
# [5] = target: Peroxisome proliferator-activated receptor gamma (Homo sapiens) (UniProt P37231); experiment: qHTS assay to identify small molecule antagonists of the peroxisome proliferator-activated receptor gamma (PPARg) signaling pathway (AID 743191; calls by dose curve; further: series mostly up to about 63 µM; nearly all actives have a fitted effect of over 30% in size)
# How it was run: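 GeneBLAzer PPARg UAS-bla HEK293H cells, 5 h post-plating, exposed to compounds 17 h at 37C. LiveBLAzer B/G FRET substrate added for 1 h at room temperature; beta-lactamase reporter read by fluorescence intensity.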
# [6] = qHTS assay to identify small molecule antagonists of the peroxisome proliferator-activated receptor gamma (PPARg) signaling pathway - cell viability counter screen (AID 743194); further: nearly all actives have a fitted effect of over 55% in size
# How it was run: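 Cytotoxicity counter screen in PPARg-bla HEK293H cells, same wells as reporter assay. Compounds plus 50 nM rosiglitazone (final) for 17 h at 37 C, then viability read by CellTiter-Glo luminescence.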
# [7] = qHTS assay for small molecule agonists of the antioxidant response element (ARE) signaling pathway (AID 743202; active means well fitted activation curve with a large enough effect in the signal ratio in the repeat runs, not every such curve was filed as active; the % refers to the signal ratio)
# How it was run: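 HepG2 ARE-bla cells; 16 h treatment at 37 C; FRET-based beta-lactamase fluorescence read after 2 h substrate incubation at room temperature.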
# [8] = qHTS assay for small molecule agonists of the antioxidant response element (ARE) signaling pathway - cell viability counter screen (AID 743203; calls by dose curve; further: nearly all actives have a fitted effect of over 55% in size)
# How it was run: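 Viability counter screen: CellTiter-Glo luminescence, read after 30 min at room temperature, in ARE-bla HepG2 wells. Compound exposure lasted 16 h at 37C/5% CO2, following a 5 h pre-incubation of the cells after plating.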
# [9] = qHTS assay for small molecule activators of the heat shock response signaling pathway - cell viability counter screen (AID 743209); further: nearly all actives have a fitted effect of over 50% in size
# How it was run: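 Cytotoxicity counter screen run in the same wells as the heat-shock bla reporter assay: HeLa HSE-bla cells, 5 h compound exposure at 37 C, viability read by CellTiter-Glo luminescence.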
# [10] = qHTS assay for small molecule activators of the heat shock response signaling pathway (AID 743210; active means well fitted activation curve with a large enough effect in the signal ratio in the repeat runs, with a control signal flat, not every such curve was filed as active; the % refers to the signal ratio;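 further: HeLa cells with beta-lactamase reporter driven by heat shock elements; series mostly up to about 63 µM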)
# How it was run: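 Following overnight attachment, HSE-bla HeLa cells received test compounds for 5 h at 37 C; beta-lactamase activity was then detected via FRET substrate fluorescence.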
# [11] = qHTS assay to identify small molecule agonists of the peroxisome proliferator-activated receptor delta (PPARd) signaling pathway - cell viability counter screen (AID 743211); further: nearly all actives have a fitted effect of over 55% in size
# How it was run: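 Luminescent ATP viability assay (CellTiter-Glo, 30 min RT) in UAS-bla HEK293H cells carrying the PPAR delta reporter construct, 3000 cells/well, after a 17 h compound treatment at 37 C.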
# [12] = target: Peroxisome proliferator-activated receptor delta (Homo sapiens) (UniProt Q03181); experiment: qHTS assay to identify small molecule agonists of the peroxisome proliferator-activated receptor delta (PPARd) signaling pathway (AID 743212; calls by dose curve)
# Sequence of Peroxisome proliferator-activated receptor delta (Homo sapiens) (Q03181 whole entry, looked up): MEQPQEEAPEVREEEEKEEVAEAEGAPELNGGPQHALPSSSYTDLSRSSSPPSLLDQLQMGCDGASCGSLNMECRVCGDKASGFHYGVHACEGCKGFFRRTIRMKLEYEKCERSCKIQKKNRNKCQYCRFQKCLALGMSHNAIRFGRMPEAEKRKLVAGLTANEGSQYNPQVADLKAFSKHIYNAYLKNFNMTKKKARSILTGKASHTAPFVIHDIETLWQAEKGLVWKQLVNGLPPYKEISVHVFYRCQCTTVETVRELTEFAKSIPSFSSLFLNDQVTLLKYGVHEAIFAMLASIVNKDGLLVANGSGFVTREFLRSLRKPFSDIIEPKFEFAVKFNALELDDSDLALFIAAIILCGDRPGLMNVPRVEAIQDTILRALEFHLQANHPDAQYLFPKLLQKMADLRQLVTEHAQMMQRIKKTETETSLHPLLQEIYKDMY
# How it was run: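 Tox21 library screened in GeneBLAzer PPARd UAS-bla HEK293H cells. After compound treatment at 37 C, a FRET-based beta-lactamase substrate was applied for 2 h and fluorescence recorded.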
# [13] = qHTS assay to identify small molecule antagonists of the peroxisome proliferator-activated receptor delta (PPARd) signaling pathway - cell viability counter screen (AID 743213); further: nearly all actives have a fitted effect of over 50% in size
# How it was run: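 PPARd-bla HEK293H cells (3000/well) got compound plus 300 nM L165041 agonist for 17 h at 37 C. Viability in the same wells came from CellTiter-Glo luminescence after 30 min at room temperature.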
# [14] = target: Bile acid receptor (Homo sapiens) (UniProt Q96RI1); experiment: qHTS assay to identify small molecule antagonists of the farnesoid-X-receptor (FXR) signaling pathway (AID 743217; active means well fitted inhibition curve with a large enough effect in the signal ratio in the repeat runs, not every such curve was filed as active; the % refers to the signal ratio)
# Sequence of Bile acid receptor (Homo sapiens) (Q96RI1 whole entry, looked up): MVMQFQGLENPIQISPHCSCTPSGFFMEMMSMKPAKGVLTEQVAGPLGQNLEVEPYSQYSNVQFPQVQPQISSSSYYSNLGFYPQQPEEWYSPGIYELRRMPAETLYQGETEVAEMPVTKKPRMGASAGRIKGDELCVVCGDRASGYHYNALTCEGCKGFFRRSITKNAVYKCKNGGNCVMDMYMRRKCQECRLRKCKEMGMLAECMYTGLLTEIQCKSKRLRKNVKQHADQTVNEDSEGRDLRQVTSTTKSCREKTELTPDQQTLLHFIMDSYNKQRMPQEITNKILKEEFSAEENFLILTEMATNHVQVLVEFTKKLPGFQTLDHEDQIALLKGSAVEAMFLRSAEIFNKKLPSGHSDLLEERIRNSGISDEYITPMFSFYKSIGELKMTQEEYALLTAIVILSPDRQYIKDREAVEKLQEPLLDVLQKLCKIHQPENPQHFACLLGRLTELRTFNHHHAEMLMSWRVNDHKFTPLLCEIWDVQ
# How it was run: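 Antagonist mode: chenodeoxycholic acid at 50 uM final stimulates a UAS-driven beta-lactamase reporter in HEK 293T FXR-bla cells during 16 h, 37C compound exposure. Read-out is FRET substrate fluorescence after 2 h at room temperature.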
# [15] = qHTS assay to identify small molecule agonists of the farnesoid-X-receptor (FXR) signaling pathway - cell viability counter screen (AID 743218); further: nearly all actives have a fitted effect of over 45% in size; further: potency means the concentration at half of the fitted maximal effect
# How it was run: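 Viability counter screen in the same wells: CellTiter-Glo luminescence, 30 min room-temperature incubation, measured after the beta-lactamase read. Cells were GeneBLAzer FXR-UAS-bla HEK 293T, compound-treated 16 h at 37C.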
# [16] = target: Bile acid receptor (Homo sapiens) (UniProt Q96RI1); experiment: qHTS assay to identify small molecule agonists of the farnesoid-X-receptor (FXR) signaling pathway (AID 743220; active means well fitted activation curve with a large enough effect in the signal ratio in the repeat runs, not every such curve was filed as active; the % refers to the signal ratio)
# How it was run: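 FXR-UAS-bla HEK 293T cells carrying a UAS-driven beta-lactamase reporter were plated for 5 h at 37C/5% CO2, then exposed to DMSO-dissolved Tox21 10K compounds for 16 h at 37C. A LiveBLAzer B/G FRET substrate was loaded for 2 h at room temperature before fluorescence reading.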
# [17] = qHTS assay to identify small molecule antagonists of the farnesoid-X-receptor (FXR) signaling pathway - cell viability counter screen (AID 743221; active means well fitted cell-killing curve with a large enough effect in the repeat runs, not every such curve was filed as active; further: nearly all actives have a fitted effect of over 50% in size; further: potency means the concentration at half of the fitted maximal effect)
# How it was run: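 In GeneBLAzer FXR-UAS-bla HEK 293T cells stimulated with 50 uM chenodeoxycholic acid (final), compounds acted for 16 h at 37 C. Viability was assessed afterwards by CellTiter-Glo luminescence.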
# [18] = target: Vitamin D3 receptor (Homo sapiens) (UniProt P11473); experiment: qHTS assay to identify small molecule agonists of the vitamin D receptor (VDR) signaling pathway (AID 743222; calls by dose curve)
# Sequence of Vitamin D3 receptor (Homo sapiens) (P11473 whole entry, looked up): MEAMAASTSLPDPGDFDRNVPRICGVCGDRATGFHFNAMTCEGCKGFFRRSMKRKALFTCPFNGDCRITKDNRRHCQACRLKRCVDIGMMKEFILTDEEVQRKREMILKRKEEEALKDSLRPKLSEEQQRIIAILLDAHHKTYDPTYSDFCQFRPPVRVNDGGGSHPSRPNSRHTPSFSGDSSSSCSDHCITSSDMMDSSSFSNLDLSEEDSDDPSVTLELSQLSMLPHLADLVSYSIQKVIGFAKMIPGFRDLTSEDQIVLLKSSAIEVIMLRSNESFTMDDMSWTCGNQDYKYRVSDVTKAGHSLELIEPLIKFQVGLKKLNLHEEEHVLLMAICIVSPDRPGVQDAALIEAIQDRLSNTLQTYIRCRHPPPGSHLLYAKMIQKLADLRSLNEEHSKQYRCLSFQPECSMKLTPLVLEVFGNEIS
# How it was run: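 Agonist mode, beta-lactamase reporter: fluorescence from LiveBLAzer B/G FRET substrate (2 h, room temperature) read after 16 h compound treatment at 37 C of VDR-bla cells, which were pre-incubated 4 h after seeding.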
# [19] = target: Vitamin D3 receptor (Homo sapiens) (UniProt P11473); experiment: qHTS assay to identify small molecule antagonists of the vitamin D receptor (VDR) signaling pathway (AID 743223; active means well fitted inhibition curve with a large enough effect in the signal ratio in the repeat runs, not every such curve was filed as active; the % refers to the signal ratio)
# How it was run: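 Agonist 1alpha,25-dihydroxyvitamin D3 (3 nM in well) was added with each compound to VDR-bla cells preincubated 4 h. Cells stood 16 h at 37C, then FRET substrate 2 h at room temperature; fluorescence intensity recorded.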
# [20] = target: Peroxisome proliferator-activated receptor delta (Homo sapiens) (UniProt Q03181); experiment: qHTS assay to identify small molecule antagonists of the peroxisome proliferator-activated receptor delta (PPARd) signaling pathway (AID 743215; active means well fitted inhibition curve with a large enough effect in the signal ratio in the repeat runs, not every such curve was filed as active; the % refers to the signal ratio;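 further: cells stimulated with agonist L165041 at 300 nM final during compound exposure; series mostly up to about 62 µM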)
# How it was run: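 Agonist L165041 (300 nM final) added with compound to PPARd-bla HEK293H UAS-bla reporter cells; 17 h incubation at 37 C. Read-out: LiveBLAzer FRET substrate, 2 h at room temperature, fluorescence intensity.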
Structure (SMILES),Potency [1],Potency [2],outcome [3],outcome [4],outcome [5],outcome [6],Potency [7],outcome [8],outcome [9],Potency [10],outcome [11],outcome [12],outcome [13],outcome [14],Potency [15],outcome [16],Potency [17],outcome [18],outcome [19],Potency [20]
O=C=NCCCCCCN=C=O,inactive,inactive,inactive,inactive,inactive,inactive,inactive,inactive,inactive,inactive,inactive,inactive,inactive,inactive,inactive,inactive,inactive,inactive,inactive,–
CCCC(C)=O,inactive,inactive,inactive,inactive,inactive,inactive,inactive,inactive,–,inactive,inactive,inactive,inactive,inactive,inactive,inactive,inactive,–,–,–
CC(=O)c1ccccc1,inactive,inactive,inactive,inactive,inactive,inactive,inactive,inactive,inactive,inactive,inactive,inactive,inactive,–,inactive,–,inactive,–,–,inactive
Cc1occc(=O)c1O,inactive,inactive,inactive,inactive,inactive,–,inactive,inactive,inactive,inactive,inactive,–,inactive,–,inactive,–,inactive,–,inactive,–
CCCCCCCCCCCCCCCO,inactive,inactive,inactive,inactive,inactive,inactive,inactive,inactive,–,inactive,inactive,inactive,inactive,inactive,inactive,inactive,inactive,inactive,inactive,inactive
C=C(C)C(=O)O[C@H]1C[C@@H]2CC[C@@]1(C)C2(C)C,inactive,inactive,inactive,inactive,inactive,–,inactive,inactive,inactive,inactive,inactive,inactive,inactive,–,inactive,–,inactive,inactive,inactive,–
CC1CCC2CC1C2(C)C (configuration not stated),inactive,inactive,inactive,inactive,inactive,inactive,inactive,inactive,inactive,inactive,inactive,–,inactive,inactive,inactive,inactive,inactive,–,–,–
COS(C)(=O)=O,inactive,inactive,–,inactive,inactive,inactive,inactive,inactive,inactive,inactive,inactive,inactive,inactive,–,inactive,–,inactive,–,inactive,inactive
CC[C@H](C)C(=O)O[C@H]1C[C@@H](C)C=C2C=C[C@H](C)[C@H](CC[C@@H]3C[C@@H](O)CC(=O)O3)[C@H]21,inactive and 62 µM (active),inactive,inactive,inactive,inactive,–,–,inactive,–,inactive,–,inactive,inactive,inactive,62.5 µM (active) and inactive,inactive,62.5 µM (active) and inactive,inactive,–,–
C[C@H]1C[C@@H]2[C@H]([C@@H](O)C[C@@]3(C)[C@H]2CC[C@]3(O)C(=O)CO)[C@@]2(C)C=CC(=O)C=C12,inactive,inactive,inactive,inactive,inactive,–,inactive,inactive,–,–,inactive,inactive,inactive,–,inactive,–,inactive,–,–,inactive
CC(C)(N)CO,inactive,inactive,inactive,inactive,inactive,–,inactive,inactive,–,inactive,inactive,inactive,inactive,inactive,inactive,inactive,inactive,–,inactive,–
COc1cc(Cc2cnc(N)nc2N)cc(OC)c1OC,inactive,inactive,–,inactive,inactive,inactive,inactive,inactive,inactive,inactive,inactive,inactive,inactive,–,inactive,–,inactive,–,inactive,inactive
OCc1cccnc1,inactive,inactive,inactive,–,–,inactive,inactive,inactive,inactive,inactive,inactive,inactive,inactive,inactive,inactive,inactive,inactive,–,–,–
CCCCC(CC)CO (configuration not stated),inactive,inactive,–,inactive,inactive,inactive,inactive,inactive,inactive,inactive,inactive,inactive,inactive,inactive,inactive,inactive,inactive,inactive,inactive,–
CCOC(=O)NNc1nncc2ccccc12,inactive,inactive,–,inactive,inactive,inactive,inactive,inactive,inactive,inactive,inactive,inactive,inactive,inactive,–,inactive,inactive,–,inactive,–
ON=C1CCCCC1,inactive,inactive,–,inactive,inactive,inactive,inactive,inactive,inactive,inactive,inactive,inactive,inactive,–,inactive,–,inactive,–,inactive,–
CC1CCC(C(C)C)C(O)C1 (configuration not stated),inactive,inactive,inactive,inactive,inactive,–,inactive,inactive,inactive,–,inactive,inactive,inactive,inactive,inactive,inactive,inactive,–,inactive,inactive
